HCMV antiviral – blocks human cytomegalovirus replication. HFF cells, HCMV-luciferase reporter, 72 h; hits give low values. activity change, negative = inhibition, % at 57.5 µM. hit rate 4.5% among 410,000; in the data active means activity change below about -60%; inconclusive means no clear call, values can overlap the other calls; inactive means above about -39%
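Inhibition of viral replication was scored as loss of reporter luminescence in HFFs infected with HCMV-luciferase (MOI 1 PFU/cell) for 72 h; compounds tested at 2 doses, normalized to buffer and Salinomycin controls.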
Shiga toxin inh – inhibitors of Shiga toxin in Vero cells; Vero cells, Shiga toxin protein synthesis inhibition reporter; inhibition, % at 38.7 µM; hit rate 9.2% among 290,000; AID 2315; in the data active means inhibition mostly above about 28%, no sharp cut-off; inactive means mostly below about 43%
Pf growth 96h – P. falciparum growth inhibition at 96 hour, primary screen for plastid delayed-death inhibitors. P. falciparum luciferase reporter growth, 96 h. Potency, µM (series often up to 28.7 µM), hits mostly inhibitors. hit rate 6.9% among 320,000
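Two parasite generations (96 h, 37 C, 5% CO2) of compound exposure in infected erythrocytes (0.05% parasitemia, 2% hematocrit). Luciferase-reporter P. falciparum; decreased luminescence indicates inhibited growth, aimed at apicoplast-acting delayed death.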
Pf growth 48h – inhibits P. falciparum growth in the first generation, 48 h; Potency, µM (titrated, usually from 28.7 µM), actives largely listed as inhibitors; P. falciparum luciferase growth in erythrocytes, 48 h; AID 504832; hit rate 5.9% among 310,000
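Luciferase-expressing parasites in RBCs, 2% Hct / 0.1% parasitemia final; RPMI 1640 + 0.5% Albumax; 37 C, 5% CO2, one generation; luminescence read-out, lower signal = inhibition.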
CHX counter – affects cycloheximide protein synthesis inhibition readout, counter-screen | cell reporter, cycloheximide protein synthesis inhibition counterscreen | max response, % | hit rate 12% among 300,000 | AID 2314; in the data active means max response mostly above about 13%, no sharp cut-off; inactive means mostly below about 14%; further: read at 38.3 µM for the half of the compounds with a filed dose
Each line names hits and unclear results; the compound was inactive in the other large screens; ! = not confirmed by another sample. Rows were chosen to be rich in hits. Some 20% of all compounds tested hit in one or more screens of this group. Unless noted, the call rests on the fitted dose curve; in most records, active means well fitted inhibition curve with a large enough effect; inconclusive means small, poorly fitted or top-dose-only effect, or another doubt; inactive means no such curve, though single readings can be large or run the other way.

Cc1ccc(C(=O)Nc2nc(-c3ccccc3)c(-c3ccccc3)o2)cc1	Pf growth 96h inconclusive
Cc1nnc(CN(C)C(=O)c2cc(COc3ccc(F)cc3Cl)on2)o1	Shiga toxin inh 93.1, CHX counter 38.0 (no result: HCMV antiviral)
O=C(O)CSCC(=O)NCc1ccccc1	Pf growth 96h inconclusive
COc1ccccc1C(=O)Nc1nnc(C)s1	Shiga toxin inh 81, CHX counter 39 (no result: Pf growth 96h)
CC(C)(C)c1cc(CN2CCN(CCO)CC2)cc(C(C)(C)C)c1O	Pf growth 96h inconclusive
Cc1cc(N/N=C/c2ccccc2Br)nc2ccccc12	Shiga toxin inh 74.5, Pf growth 48h inconclusive, CHX counter 42.5
O=c1c(Cc2c(F)cccc2Cl)c(O)ccn1CCc1c[nH]c2ccccc12	Pf growth 96h 5.2µM, Pf growth 48h inconclusive
COc1ccc(Cl)cc1NC(=S)N(CCCN1CCOCC1)Cc1cn(C)c2ccccc12	HCMV antiviral -71.3, Pf growth 48h inconclusive
Cc1ccc(NC(=O)c2cccs2)cc1NC(=O)c1cccc(F)c1	Pf growth 96h inconclusive
COc1ccc(NC(=O)c2[nH]ncc2[N+](=O)[O-])cc1	CHX counter 26
OC(CNCCc1ccc(C(F)(F)F)cc1)COc1ccc2ccccc2c1 (stereo not given)	Pf growth 96h inconclusive, Pf growth 48h inconclusive
O=C(COC(=O)c1cncc(Br)c1)Nc1ccc2c(c1)OCO2	none
C=CCON/C(CCC)=C1\C(=O)C(C(=O)OC)C(C)(C)CC1=NC (stereo not given)	none
COc1ccc(-c2cnn(-c3ccccc3)c2N)cc1OC	none
O=[N+]([O-])c1ccc(NCCNc2ccc([N+](=O)[O-])cc2)cc1	none (no result: Shiga toxin inh, Pf growth 96h, Pf growth 48h, CHX counter)
CC(C)C[C@H]1CN([C@@H](CC(C)C)CN2CCCC2CN2C(=S)NC[C@@H]2Cc2ccccc2)C(=S)N1CCc1ccccc1 (stereo not given in full)	none (no result: Shiga toxin inh, Pf growth 96h, Pf growth 48h, CHX counter)
CCOC(=O)c1c(C)n(S(=O)(=O)c2ccc(C)cc2)c2ccc(NS(=O)(=O)c3ccc(C)cc3)cc12	none (no result: Shiga toxin inh, Pf growth 96h, Pf growth 48h, CHX counter)
CC(=O)c1sc(NC(=O)COc2ccc(Cl)cc2C)nc1C	Pf growth 48h inconclusive, CHX counter 27.8
CCC(C(=O)NCC1CCCO1)N(Cc1ccc(F)cc1)C(=O)CNS(=O)(=O)c1ccccc1 (stereo not given)	HCMV antiviral -70.6, Pf growth 96h inconclusive
C/C(CC(=O)Nc1c(Cl)cccc1C(F)(F)F)=N\NC(=O)c1cnccn1	none (no result: Shiga toxin inh, Pf growth 96h, Pf growth 48h, CHX counter)
Cc1ccc2nc(-c3ccc(NC(=O)COC(=O)c4ccc(Br)o4)cc3)sc2c1	Shiga toxin inh 81.3, CHX counter 26.6
Cc1cc(NC(=O)c2ccc3c(c2)OCO3)ccc1NC(=O)c1ccco1	HCMV antiviral inconclusive, CHX counter 14
CC(=O)Nc1ccc(S(=O)(=O)NCC(=O)NCCCc2ccccc2)cc1	Pf growth 96h inconclusive, Pf growth 48h inconclusive
O=C(Nc1ccc2cn[nH]c2c1)c1ccccc1F	Shiga toxin inh 39.5, CHX counter 60.3
c1ccc(Cc2nnc(SCc3nc(-c4cccs4)no3)n2-c2ccccc2)cc1	none (no result: Shiga toxin inh, Pf growth 96h, Pf growth 48h, CHX counter)
CC(=O)c1ccc(N2CCN(S(=O)(=O)c3ccc4c(c3)CC(=O)N4)CC2)cc1	Pf growth 48h inconclusive
S=C(NCc1ccccc1)NNc1nc2ccccc2[nH]1	HCMV antiviral -70, Pf growth 96h inconclusive, Pf growth 48h inconclusive
O=C(CN1C(=O)c2ccccc2C1=O)NCCc1c[nH]c2ccccc12	Pf growth 96h 5.2µM
Cc1ccccc1NS(=O)(=O)c1cc(C(=O)Nc2cccc([N+](=O)[O-])c2)ccc1C	HCMV antiviral -95, Pf growth 48h inconclusive
Clc1ccc(-c2cc(CN3CCOCC3)no2)cc1	Shiga toxin inh 117.8, CHX counter 54.4
COc1ccc(C2C(C#N)=C(N)Oc3cc(O)ccc32)cc1OC (stereo not given)	Pf growth 96h inconclusive
Cc1ccc(-c2nn(-c3ccccc3)cc2/C=C(\C#N)c2cccc(C#N)c2)o1	Pf growth 48h 12µM (no result: HCMV antiviral, Pf growth 96h)
CCCCn1c(SCC(=O)Nc2cccc(OC)c2)nc2ccsc2c1=O	none (no result: Shiga toxin inh, Pf growth 96h, Pf growth 48h, CHX counter)
CN1CCC(NC(=S)NC2CC2)CC1	none
Cc1cc(NC(=O)CSc2nnnn2-c2ccc(C(C)C)cc2)no1	Pf growth 96h inconclusive
COc1ccc(C(=O)Nc2cccnc2)cc1	none (no result: Pf growth 96h)
S=C(NCc1ccccc1)NCc1cccc(CNC(=S)NCc2ccccc2)c1	none
O=C(Nc1nc2ccccc2[nH]1)c1ccccc1OC(F)F	none
Cc1cc(C(=O)CSc2nnc(-c3ccco3)o2)c(C)n1-c1ccc2c(c1)OCCO2	Pf growth 96h 12µM (no result: Pf growth 48h)
CCCCCN1C(C(=O)c2ccccc2)=C(NC(=O)c2ccc(OC)c(OC)c2)c2ccccc2S1(=O)=O	none (no result: Shiga toxin inh, Pf growth 96h, Pf growth 48h, CHX counter)
Cc1ccc(N2CCN(S(=O)(=O)N3CCOCC3)CC2)cc1C	none
